Source: PubChem
Tcruzi_prolif: T. cruzi intracellular proliferation inhibitors, primary screen, cell-based, beta-gal Tulahuen parasites, NIH3T3 host, luminescence. T. cruzi beta-gal in NIH3T3, GalScreen luminescence, 90 h. inhibition, % at 8.34 µM. 5.9% of 77,000 active. AID 624255, 2012;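 active = mean inhibition above about 93%, with at least 55% of replicates each passing it, limit read from the data, passing the limit was not always enough; inconclusive = only one of those two conditions holds; inactive = neither condition holds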
Pf_Dd2_growth: P. falciparum Dd2 growth inhibitors, primary screen, SYBR Green fluorescence, single dose replicates | AID 1159554, 2015 | 72 h; hits give low values | activity change, % at 10 µM | 2.3% of 94,000 active; in the data active = activity change below about -80%; inconclusive = no clear call, values can overlap the other calls
C_diff_HTS: C. difficile growth inhibitors, primary screen, HTS; growth activity, negative = inhibition, % at 16 µg/mL (by protocol); Clostridium difficile clinical isolate growth, OD600, 24 h; hits give low values; 0.25% of 86,000 active;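 active = mean growth activity at or below -80% and every replicate also at or below -80%; inconclusive = mean at or below -80% but some replicate above -80%; inactive = mean growth activity above -80%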;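 also: 0% = DMSO wells and -100% = levofloxacin 16 µg/mL wells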
Starred values were filed as active, the others as inactive; u = inconclusive; x = no result shown. Sampled rows, rich in hits. Any-hit rate of the full collection: about 6.8%.

SMILES Tcruzi_prolif Pf_Dd2_growth C_diff_HTS
C[C@H]1CN([C@@H](C)CO)S(=O)(=O)c2ccc(C#CC3CC3)cc2O[C@@H]1CN(C)C(=O)c1cccc(F)c1 x -8 4
C[C@@H]1CCCCO[C@H](CN(C)CC2CC2)[C@H](C)CN([C@H](C)CO)C(=O)c2cc(NC(=O)c3ccccc3)ccc2O1 15 -81* -4
N#C[C@@H]1[C@H](c2ccc(C3=CCCCC3)cc2)[C@H](CO)N1S(=O)(=O)c1ccccc1 90 -14 6
COC(=O)[C@H]1[C@H](CO)[C@H]2Cn3c(ccc(-c4cccc(C(=O)N(C)C)c4)c3=O)[C@H]2N1C 39 -12 3
C[C@H]1CN([C@@H](C)CO)C(=O)c2cc(NC(=O)CCCN(C)C)ccc2O[C@H]1CN(C)S(=O)(=O)c1ccc(Cl)cc1 28 0 -6
COc1ccccc1NC(=O)N1CCCCN2[C@H](CO)[C@H](c3ccc(-c4ccc(C)cc4)cc3)[C@@H]2C1 87 -11 -5
COc1ccccc1NC(=O)N1CCCCN2[C@@H](CO)[C@H](c3ccc(C#CC4CCCC4)cc3)[C@@H]2C1 -3 -83* 56
CCCNC(=O)N(C)C[C@@H]1Oc2cc(-c3ccc(C)cc3)ccc2S(=O)(=O)N([C@@H](C)CO)C[C@@H]1C -1 -19 7
COc1ccc(C#Cc2cnc3c(c2)C(=O)N([C@H](C)CO)C[C@H](C)[C@H](CN(C)C(=O)c2ccccc2F)O3)cc1 60 -84* 10
O=C(N[C@H]1CC[C@H](CC(=O)N2CCc3ccccc3C2)O[C@@H]1CO)C1CCOCC1 -24 21 x
C[C@@H]1CN([C@H](C)CO)C(=O)c2c(c3ccccc3n2C)-c2ccccc2CO[C@@H]1CN(C)Cc1cccc(C(F)(F)F)c1 x -87* 23
C[C@@H]1CCCCO[C@@H](CN(C)S(=O)(=O)c2ccc(Cl)cc2)[C@@H](C)CN([C@H](C)CO)C(=O)c2cc(NC(=O)Nc3ccccc3)ccc2O1 -7 -84* x
Cc1ccc(S(=O)(=O)N(C)C[C@@H]2OCCCC[C@@H](C)Oc3ccc(NS(=O)(=O)c4cccs4)cc3C(=O)N([C@@H](C)CO)C[C@H]2C)cc1 86 -43 x
COc1ccc(NC(=O)N2CCCCN3[C@H](CO)[C@H](c4ccc(-c5ccccc5F)cc4)[C@@H]3C2)cc1 30 -85* -15
CNC[C@H]1OCc2cnnn2CCCC(=O)N([C@@H](C)CO)C[C@@H]1C 9 17 -5
C[C@H]1CCCCO[C@H](CN(C)C(=O)Nc2ccc(C(F)(F)F)cc2)[C@@H](C)CN([C@@H](C)CO)C(=O)c2cc(NS(=O)(=O)c3ccc(F)cc3)ccc2O1 94 -82* 0
COCC(=O)N(C)C[C@@H]1Oc2ncc(C3=CCCC3)cc2C(=O)N([C@@H](C)CO)C[C@H]1C x 8 2
CC(C)(C)[S@@](=O)N1Cc2cc(C(=O)NCCc3ccncc3)nc(-c3cccc(-c4ccccc4)c3)c2[C@H]1CCO x -85* -6
C[C@@H]1CCCCO[C@@H](CN(C)Cc2ccncc2)[C@@H](C)CN([C@@H](C)CO)C(=O)c2cc(NC(=O)CCCN(C)C)ccc2O1 12 x -2
COc1ccc(S(=O)(=O)Nc2ccc3c(c2)C(=O)N([C@@H](C)CO)C[C@H](C)[C@H](CN(C)C(=O)Nc2ccc(C(F)(F)F)cc2)OCCCC[C@@H](C)O3)cc1 60 -84* 11
C[C@@H](NC(=O)C[C@@H]1CC[C@@H]2[C@H](COC[C@@H](O)CN2C(=O)Nc2cc(Cl)cc(Cl)c2)O1)c1ccccc1 91 -12 x
COc1ccc(NC(=O)Nc2cccc3c2O[C@@H](CN(C)C(=O)Nc2ccc(OC)cc2)[C@@H](C)CN([C@H](C)CO)C3=O)cc1 37 -46 -17
C[C@@H]1CN([C@@H](C)CO)C(=O)c2cc(NS(=O)(=O)c3ccc(F)cc3)ccc2O[C@H]1CN(C)Cc1ccc(C(=O)Nc2ccccc2N)cc1 x -85* -5
C/C=C/c1ccc([C@@H]2[C@@H](CO)N3CCCCN(S(=O)(=O)c4ccc(OC)cc4)C[C@@H]23)cc1 76 -27 -7
COc1ccc2c3c(n(C)c2c1)[C@H](CO)N(C(=O)Nc1ccc(F)cc1)CC31CCN(C(=O)c2cccnc2)CC1 x -80 -3
SMILES Tcruzi_prolif Pf_Dd2_growth C_diff_HTS
C/C=C/c1ccc([C@H]2[C@@H](CO)N(C(=O)c3cnccn3)C23CN(C(C)=O)C3)cc1 x -8 1
O=C(C[C@@H]1CC[C@@H](NS(=O)(=O)c2ccc(F)cc2)[C@@H](CO)O1)NC1CCC1 -33 -1 0
CCC(=O)N1[C@@H]2c3ccc(-c4ccccc4)c(=O)n3C[C@@H]2[C@@H](CO)[C@@H]1C(=O)N(C)C 23 7 2
COc1ccccc1CNC(=O)C[C@H]1C[C@H]2c3cc(NC(=O)Cc4ccncc4)ccc3O[C@H]2[C@@H](CO)O1 -27 -82* 7
CN1c2ccc(-c3cccc(F)c3)cc2[C@H]2[C@H](CCN2C(=O)c2ccc3c(c2)OCO3)[C@H]1CO 36 5 -27
C[C@@H]1CCCCO[C@@H](CN(C)C(=O)Nc2ccc(C(F)(F)F)cc2)[C@H](C)CN([C@@H](C)CO)C(=O)c2cc(NS(=O)(=O)c3ccc(Cl)cc3)ccc2O1 88 -1 4
COc1ccc(S(=O)(=O)N(C)C[C@@H]2OCc3ccccc3-c3c(n(C)c4ccccc34)C(=O)N([C@@H](C)CO)C[C@H]2C)cc1 61 -57 x
CCCNC(=O)Nc1ccc2c(c1)C(=O)N(C)C[C@@H](OC)[C@@H](C)CN(C(=O)c1ccccc1F)[C@@H](C)CO2 -61 -19 x
COc1cccc(C#Cc2ccc3c(c2)[C@@H]2[C@@H](CCN2S(=O)(=O)c2ccccc2)[C@H](CO)N3)c1 x -56 16
COc1ccc(CN(C)C[C@H]2OCCCC[C@H](C)Oc3ccc(NS(=O)(=O)c4ccc(Cl)cc4)cc3C(=O)N([C@H](C)CO)C[C@H]2C)cc1 94 u 15
C[C@@H]1CN([C@H](C)CO)C(=O)Cc2cc(NC(=O)Cc3ccccc3)ccc2O[C@H]1CN(C)Cc1ccc(C(=O)Nc2ccccc2N)cc1 x -5 11
C[C@@H]1CN([C@@H](C)CO)C(=O)c2cccc(NC(=O)CCCCCC(=O)Nc3ccccc3N)c2O[C@H]1CN(C)Cc1ccc2c(c1)OCO2 x -88* -5
Cc1ccccc1S(=O)(=O)N1[C@H](C#N)[C@H](c2ccc(C#CC3CCCC3)cc2)[C@@H]1CO x -90* 8
Cc1ccc(-c2ccc([C@@H]3[C@H]4CN(C(=O)Nc5cccc(F)c5)CC(=O)N4[C@H]3CO)cc2)cc1 x -13 24
CC(C)CC#Cc1ccc2c(c1)O[C@H](CN(C)S(C)(=O)=O)[C@@H](C)CN([C@H](C)CO)S2(=O)=O 46 -1 x
